The test system of experiment [1] is Sporothrix brasiliensis CBS 133006. Kind of experiment: growth inhibition relative to untreated control; higher = more growth inhibition (more antifungal activity), active = 80 or more; extreme values may be limits of the assay. To be noted: 1 µM; 48 h. The procedure, abridged: (§1)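 The reported figure is percent growth inhibition relative to untreated cells, from quadruplicate runs. Yeast-form cells of the reference isolates at 1 x 10^5 CFU/ml were exposed to library compounds at a final 1 μM for 48 h at 35°C in 5% CO2, and growth was assessed by microscopy and spectrophotometric readings.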

Experiment [2] relates to Sporothrix schenckii ATCC 32286. The experiment is described as above. To be noted: 1 µM; 48 h. Summed up: as §1

A number with no mark means an inactive call.

In the case of `CC1=Nc2ccc(Cl)cc2C(O)(c2ccc(C)cc2)N1CCN1CCCCC1` (centres undefined), the values for the growth inhibition in experiment [1] and in experiment [2] were 12.2% and 1.25%, respectively.

Regarding `CC(=O)OCC1OC([S-])C(OC(C)=O)C(OC(C)=O)C1OC(C)=O.CCP(CC)CC.[Au+]` (centres undefined), the growth inhibition in experiment [1] was 25.5%; in experiment [2], 55%.

Turning to `Clc1cccc(CO[C@H]2CCc3ccccc3[C@@H]2n2ccnn2)c1`, the growth inhibition in experiment [1] was 15.8%; in experiment [2], 3%.

As for `CCOC(=O)NC(=O)c1ccsc1NC(=O)c1nc2ccccc2s1`, the growth inhibition was 32.8% in experiment [1] and 2.25% in experiment [2].

As to `Cc1cc2nc(NC(=O)C(C)(C)C)nc(Cl)c2n1Cc1ccc(Cl)cc1`, the figures for the growth inhibition in experiment [1] and in experiment [2] were 14.8% and 2.5%, respectively.

On to `COC(=O)c1c(NC(=O)c2cc3ccccc3oc2=O)sc2c1CCN(Cc1ccccc1)C2`, for which the growth inhibition in experiment [1] is 8.75%; in experiment [2], 15%.

As to `CCCCCCCCCCCCCCCCOP(=O)([O-])OCC[N+](C)(C)C`, the growth inhibition in experiment [1] is 24.8%; in experiment [2], 0%.

`Cc1cc(C)nc(-n2nc(C)cc2Nc2ccccc2)n1`: the growth inhibition is 17.2% in experiment [1] and 1% in experiment [2].

As to `CC(c1cc(Cl)cc(Cl)c1)N(C)c1ncc2c(N)nc(N)nc2n1` (centres undefined), the values for the growth inhibition in experiment [1] and in experiment [2] were 11.2% and 16.5%, respectively.

For `CC(=O)NC[C@@H]1CN(c2ccc(N3CCOCC3)c(F)c2)C(=O)O1`, the growth inhibition in experiment [1] was 1.75%; in experiment [2] it was 12.5%.

On to `COc1cncc(-c2cncc(N3CCN(c4ccncc4)CC3)n2)c1`, for which the growth inhibition in experiment [1] was 34.2%; in experiment [2], 0%.

As to `CCCS(=O)(=O)N1CCC(CO)(Cc2ccccc2C(F)(F)F)CC1`, the growth inhibition in experiment [1] and in experiment [2] was 0% throughout.

Source of the values: the supplement of paper PMC7556523.
